Data as given in PubChem BioAssay AID1159580 (chemical genetic matrix, 2015).
Where “and” joins values, the source holds several entries; their conditions need not be identical. Identical values can stand only once. The whole screen tested about 5,500 compounds, of which about 2,000 (36%) were called active. Not shown: some 18% with an inconclusive outcome. Rule as the data show it: active = normalized growth mostly below about 0.91 (no sharp cut-off); inconclusive = no clear call, values can overlap the other calls; inactive = mostly above about 0.92. The list shows a part of the results.

Experiment: chemical genetic growth profiling, strain panel (AID 1159580);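 also: tested at 20 µM; growth read once vehicle control cultures reached saturation at 30 °C; 1 = growth at the plate median or of vehicle wells; lower values mean less growth of the strain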
Details: S. cerevisiae deletion strains, growth OD

Measured: normalized growth

C=C1C2CC[C@@]3(C)[C@H](c4ccoc4)OC(=O)C[C@]13O[C@H]1CC(O)C(C)(C)C(CC(=O)OC)[C@@]21C (stereo not given in full)
inactive: locus YAL021C, strain ccr4, active compounds read low 0.962 | locus YAL026C, strain drs2, active compounds read low 0.934 | locus YAL030W, strain snc1, active compounds read low 0.949 | locus YBL061C, strain skt5, active compounds read low 0.984 | locus YBR009C, strain hhf1, active compounds read low 0.972 | locus YBR021W, strain FUR4, active compounds read low 0.991 | locus YBR023C, strain chs3, active compounds read low 0.981 | locus YBR171W, strain sec66, active compounds read low 0.98 | locus YBR229C, strain ROT2, active compounds read low 0.995 | locus YBR231C, strain swc5, active compounds read low 0.974 | locus YBR279W, strain paf1, active compounds read low 0.978 | locus YCL011C, strain gbp2, active compounds read low 0.984 | locus YCL016C, strain dcc1, active compounds read low 0.983 | locus YCL029C, strain bik1, active compounds read low 1.01 | locus YCL061C, strain MRC1, active compounds read low 0.989 | locus YCL069W, strain vba3, active compounds read low 0.979 | locus YCR088W, strain abp1, active compounds read low 0.977 | locus YDL005C, strain med2, active compounds read low 0.952 | locus YDL035C, strain GPR1, active compounds read low 0.999 | locus YDL040C, strain nat1, active compounds read low 0.982 | locus YDL074C, strain BRE1, active compounds read low 0.999 | locus YDL101C, strain DUN1, active compounds read low 0.999 | locus YDL185W, strain tfp1, active compounds read low 1.02 | locus YDL192W, strain arf1, active compounds read low 1.01 | locus YDR001C, strain nth1, active compounds read low 0.962 | locus YDR069C, strain doa4, active compounds read low 0.957 | locus YDR101C, strain arx1, active compounds read low 1.01 | locus YDR137W, strain rgp1, active compounds read low 0.938 | locus YDR150W, strain NUM1, active compounds read low 0.98 | locus YDR159W, strain sac3, active compounds read low 0.936 | locus YDR162C, strain NBP2, active compounds read low 1.01 | locus YDR195W, strain ref2 0.937 | locus YDR297W, strain sur2, active compounds read low 0.965 | locus YDR318W, strain mcm21, active compounds read low 1.02 | locus YDR334W, strain swr1, active compounds read low 0.966 | locus YDR335W, strain msn5, active compounds read low 0.967 | locus YDR388W, active compounds read low 1 | locus YDR392W, strain spt3, active compounds read low 0.97 | locus YDR502C, strain sam2, active compounds read low 1 | locus YEL003W, strain gim4, active compounds read low 0.975 | locus YEL037C, strain rad23, active compounds read low 0.976 | locus YEL061C, strain CIN8 (second series), active compounds read low 0.966 | locus YEL061C, strain CIN8, active compounds read low 1.05 | locus YER015W, strain faa2, active compounds read low 0.985 | locus YER016W, strain bim1, active compounds read low 0.967 | locus YER110C, active compounds read low 1.02 | locus YER111C, strain swi4, active compounds read low 0.988 | locus YER155C, strain BEM2 (second series), active compounds read low 0.955 | locus YER155C, strain BEM2, active compounds read low 1 | locus YER167W, strain BCK2, active compounds read low 1 | locus YFR010W, strain ubp6, active compounds read low 0.965 | locus YGL078C, strain dbp3, active compounds read low 1.02 | locus YGL086W, strain mad1, active compounds read low 1.02 | locus YGL167C, strain pmr1, active compounds read low 0.963 | locus YGL173C, strain kem1, active compounds read low 0.961 | locus YGL227W, strain vid30, active compounds read low 0.986 | locus YGL240W, strain doc1, active compounds read low 0.97 | locus YGL248W, strain PDE1, active compounds read low 1.01 | locus YGL253W, strain hxk2, active compounds read low 0.972 | locus YGR135W, strain pre9, active compounds read low 1.01 | locus YGR252W, strain gcn5, active compounds read low 1.02 | locus YHR013C, strain ard1, active compounds read low 0.939 | locus YHR027C, strain rpn1, active compounds read low 0.967 | locus YHR030C, strain SLT2, active compounds read low 1.01 and 0.963 | locus YHR079C, strain IRE1 (second series), active compounds read low 1.01 | locus YHR079C, strain IRE1, active compounds read low 0.973 | locus YHR094C, strain hxt1, active compounds read low 1.01 | locus YHR129C, strain ARP1, active compounds read low 1 | locus YHR142W, strain chs7, active compounds read low 0.986 | locus YHR200W, strain rpn10, active compounds read low 0.993 | locus YIL066C, strain RNR3, active compounds read low 0.997 | locus YIL073C, strain SPO22, active compounds read low 1.06 | locus YIL125W, strain kgd1, active compounds read low 1.01 | locus YIR030C, strain dcg1, active compounds read low 1.01 | locus YJL092W, strain hpr5, active compounds read low 0.975 | locus YJL095W, strain BCK1 (second series), active compounds read low 0.956 | locus YJL095W, strain BCK1, active compounds read low 1.01 and 0.974 | locus YJL115W, strain asf1, active compounds read low 0.937 | locus YJL129C, strain trk1, active compounds read low 0.963 | locus YJL134W, strain LCB3, active compounds read low 1.01 | locus YJL154C, strain vps35, active compounds read low 0.973 | locus YJL164C, strain tpk1, active compounds read low 0.972 | locus YJL166W, strain qcr8, active compounds read low 0.97 | locus YJL168C, strain set2, active compounds read low 1.01 | locus YJL187C, strain SWE1 (second series), active compounds read low 1
